The text below walks through data of publication PMC7862700, “An all-to-all approach to the identification of sequence-specific readers for epigenetic DNA modifications on cytosine”.

Holding throughout (experiment): DAPPL (digital affinity profiling via proximity ligation, sequencing); 10 mM Tris-HCl pH 7.5, 50 mM NaCl, 1 mM DTT, 4% glycerol, room temperature, 30 min; GST-TFs on glutathione beads, 16-mer random dsDNA library, 0.1% formaldehyde crosslink after washing; high values mean tight binding
Conditions in all cases: protein: recombinant; tags: N-terminal GST; dsDNA, one strand shown

In one assay the target is T1, FLI1 (Homo sapiens, UniProt Q01543 1-452).
T1 sequence: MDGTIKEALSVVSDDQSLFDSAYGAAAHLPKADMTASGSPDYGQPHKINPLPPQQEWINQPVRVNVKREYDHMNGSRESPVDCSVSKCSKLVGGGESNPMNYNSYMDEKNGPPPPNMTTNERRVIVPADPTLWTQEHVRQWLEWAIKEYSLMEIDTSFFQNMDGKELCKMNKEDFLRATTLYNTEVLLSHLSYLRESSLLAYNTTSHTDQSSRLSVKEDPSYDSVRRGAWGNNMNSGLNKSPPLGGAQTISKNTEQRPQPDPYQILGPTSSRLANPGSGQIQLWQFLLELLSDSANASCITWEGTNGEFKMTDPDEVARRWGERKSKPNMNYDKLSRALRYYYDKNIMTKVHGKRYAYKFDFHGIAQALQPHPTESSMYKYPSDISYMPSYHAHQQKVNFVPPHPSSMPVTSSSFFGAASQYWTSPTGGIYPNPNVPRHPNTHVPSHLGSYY
The method in brief:
(§1)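 Pools were built from human transcription factors expressed in yeast as GST fusions, captured on glutathione beads and DNA-barcoded, along with a tag-only sample. Incubation with 200 nmole of a 16-mer random double-stranded DNA library lasted 30 min at room temperature in Tris/NaCl/DTT/glycerol buffer, and was followed by washing, 0.1% formaldehyde crosslinking, proximity ligation, PCR amplification and Illumina NextSeq500 sequencing. Binding signal is the quotient of each hexamer's read frequency for a factor and its frequency for the tag-only sample.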

For another assay, the target named is T2, ELK1 (Homo sapiens, UniProt P19419 1-428).
T2 sequence: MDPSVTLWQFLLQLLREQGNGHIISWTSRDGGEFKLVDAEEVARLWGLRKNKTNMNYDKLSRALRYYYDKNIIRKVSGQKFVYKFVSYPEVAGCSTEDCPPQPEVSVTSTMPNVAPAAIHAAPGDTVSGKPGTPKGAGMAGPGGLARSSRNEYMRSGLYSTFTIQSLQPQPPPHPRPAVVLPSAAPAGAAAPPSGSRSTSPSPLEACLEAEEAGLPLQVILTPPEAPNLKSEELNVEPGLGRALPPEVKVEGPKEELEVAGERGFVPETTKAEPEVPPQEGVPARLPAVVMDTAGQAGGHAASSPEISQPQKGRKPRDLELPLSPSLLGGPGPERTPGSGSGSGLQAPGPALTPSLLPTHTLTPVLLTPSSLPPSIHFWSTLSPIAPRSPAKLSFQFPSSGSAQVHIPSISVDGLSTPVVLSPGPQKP
The method in brief: as §1

The next assay addresses T3, GABPA (Homo sapiens, UniProt Q06546 1-454).
T3 sequence: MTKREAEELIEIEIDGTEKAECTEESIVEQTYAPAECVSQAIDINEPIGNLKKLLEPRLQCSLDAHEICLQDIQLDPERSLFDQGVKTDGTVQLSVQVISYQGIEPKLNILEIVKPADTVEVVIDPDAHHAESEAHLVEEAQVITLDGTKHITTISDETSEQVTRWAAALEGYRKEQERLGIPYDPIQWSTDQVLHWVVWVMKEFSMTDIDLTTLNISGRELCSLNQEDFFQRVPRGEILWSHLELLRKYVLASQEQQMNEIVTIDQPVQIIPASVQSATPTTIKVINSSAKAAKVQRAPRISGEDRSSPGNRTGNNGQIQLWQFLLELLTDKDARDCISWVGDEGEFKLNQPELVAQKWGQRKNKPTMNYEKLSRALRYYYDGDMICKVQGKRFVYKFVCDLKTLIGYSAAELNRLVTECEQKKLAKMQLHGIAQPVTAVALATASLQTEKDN
In outline: as §1

The target in a further assay is T4, ERG (Homo sapiens, UniProt P11308 1-479).
T4 sequence: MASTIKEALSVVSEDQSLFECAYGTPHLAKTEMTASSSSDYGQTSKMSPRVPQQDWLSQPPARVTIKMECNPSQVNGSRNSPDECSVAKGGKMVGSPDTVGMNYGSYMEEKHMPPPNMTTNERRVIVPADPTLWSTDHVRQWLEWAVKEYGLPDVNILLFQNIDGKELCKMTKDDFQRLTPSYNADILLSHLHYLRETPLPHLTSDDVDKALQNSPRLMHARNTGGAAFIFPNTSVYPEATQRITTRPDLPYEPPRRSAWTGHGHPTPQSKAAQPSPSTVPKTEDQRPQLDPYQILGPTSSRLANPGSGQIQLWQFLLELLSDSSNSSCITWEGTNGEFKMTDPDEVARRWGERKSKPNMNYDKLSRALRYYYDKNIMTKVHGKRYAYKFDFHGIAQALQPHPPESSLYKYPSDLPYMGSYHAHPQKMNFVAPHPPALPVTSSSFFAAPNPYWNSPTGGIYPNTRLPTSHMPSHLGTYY
The method in brief: as §1

Another assay has as its target ELF1 (Homo sapiens, UniProt P32519 1-619). The method in brief: as §1
The target of a further assay is T5, EHF (Homo sapiens, UniProt Q9NZC4 1-300).
T5 sequence: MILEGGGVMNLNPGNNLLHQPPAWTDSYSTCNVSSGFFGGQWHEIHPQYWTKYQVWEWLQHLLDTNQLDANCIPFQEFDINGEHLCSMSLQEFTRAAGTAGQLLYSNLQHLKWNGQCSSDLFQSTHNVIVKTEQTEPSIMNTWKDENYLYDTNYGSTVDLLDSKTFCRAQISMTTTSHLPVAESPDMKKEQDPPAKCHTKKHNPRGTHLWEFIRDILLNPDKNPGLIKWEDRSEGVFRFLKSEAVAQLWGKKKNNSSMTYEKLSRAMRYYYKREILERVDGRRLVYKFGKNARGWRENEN
In outline: as §1

Another assay deals with SPI1 (Homo sapiens, UniProt P17947 1-270). In outline:
as §1

The target of a further assay is SPIB (Homo sapiens, UniProt Q01892 1-262). The method in brief:
as §1

The target of another assay is T6, ELK3 (Homo sapiens, UniProt P41970 1-407).
T6 sequence: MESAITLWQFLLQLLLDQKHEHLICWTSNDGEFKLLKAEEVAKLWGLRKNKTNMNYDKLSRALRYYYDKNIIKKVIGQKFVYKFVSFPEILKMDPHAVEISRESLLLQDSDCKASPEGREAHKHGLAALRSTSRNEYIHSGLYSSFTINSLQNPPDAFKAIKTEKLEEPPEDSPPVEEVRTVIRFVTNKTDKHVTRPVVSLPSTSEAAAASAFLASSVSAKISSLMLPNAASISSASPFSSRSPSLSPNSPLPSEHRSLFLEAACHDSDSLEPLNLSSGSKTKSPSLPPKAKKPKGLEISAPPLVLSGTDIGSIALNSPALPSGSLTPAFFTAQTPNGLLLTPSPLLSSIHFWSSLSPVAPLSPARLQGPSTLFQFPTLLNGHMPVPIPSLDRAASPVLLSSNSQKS
In outline: as §1

Chain of ELF1 (P32519 whole entry): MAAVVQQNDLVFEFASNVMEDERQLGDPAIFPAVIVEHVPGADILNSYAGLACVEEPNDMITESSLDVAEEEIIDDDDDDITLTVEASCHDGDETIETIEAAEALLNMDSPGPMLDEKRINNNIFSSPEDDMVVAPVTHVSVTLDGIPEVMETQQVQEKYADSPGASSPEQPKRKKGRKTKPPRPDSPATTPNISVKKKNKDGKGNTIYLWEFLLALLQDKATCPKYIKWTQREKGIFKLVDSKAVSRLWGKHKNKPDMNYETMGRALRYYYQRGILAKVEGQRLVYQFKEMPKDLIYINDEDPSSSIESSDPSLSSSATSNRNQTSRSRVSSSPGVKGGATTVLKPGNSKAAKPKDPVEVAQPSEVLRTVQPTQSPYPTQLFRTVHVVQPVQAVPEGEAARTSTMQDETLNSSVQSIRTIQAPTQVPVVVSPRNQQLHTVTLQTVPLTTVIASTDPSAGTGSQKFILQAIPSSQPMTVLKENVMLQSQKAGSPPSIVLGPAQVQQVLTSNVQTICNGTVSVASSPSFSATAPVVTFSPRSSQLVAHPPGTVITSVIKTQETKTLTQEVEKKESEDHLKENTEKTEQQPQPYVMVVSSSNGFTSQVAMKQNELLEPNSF
Chain of SPIB (Q01892 whole entry): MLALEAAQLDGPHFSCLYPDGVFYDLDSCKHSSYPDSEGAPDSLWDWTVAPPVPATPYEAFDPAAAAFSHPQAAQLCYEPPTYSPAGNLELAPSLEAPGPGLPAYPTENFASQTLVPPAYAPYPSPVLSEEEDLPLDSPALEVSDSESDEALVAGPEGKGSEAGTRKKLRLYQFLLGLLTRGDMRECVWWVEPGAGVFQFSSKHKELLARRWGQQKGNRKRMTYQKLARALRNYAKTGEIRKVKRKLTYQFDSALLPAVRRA

As to TTGCGA, the binding signal with FLI1 was 1.19 fold enrichment (6-mer frequency, TF over GST control); in the assay with ELK1, 1.08 fold enrichment (6-mer frequency, TF over GST control); with GABPA, 1.1 fold enrichment (6-mer frequency, TF over GST control); with ERG, 1.17 fold enrichment (6-mer frequency, TF over GST control); with ELF1, 1.16 fold enrichment (6-mer frequency, TF over GST control); in the assay with EHF it was 1.13 fold enrichment (6-mer frequency, TF over GST control). Moreover, the binding signal is 1.17 fold enrichment (6-mer frequency, TF over GST control) with SPI1; 1.23 fold enrichment (6-mer frequency, TF over GST control) with SPIB; 1.21 fold enrichment (6-mer frequency, TF over GST control) with ELK3.
As for TATAAA, the binding signal is 1.17 fold enrichment (6-mer frequency, TF over GST control) in the assay with FLI1; 1.29 fold enrichment (6-mer frequency, TF over GST control) with ELK1; 1.21 fold enrichment (6-mer frequency, TF over GST control) in the assay with GABPA; 1.18 fold enrichment (6-mer frequency, TF over GST control) with ERG; 1.21 fold enrichment (6-mer frequency, TF over GST control) with ELF1; 1.28 fold enrichment (6-mer frequency, TF over GST control) in the assay with EHF. For the same sequence, the binding signal with SPI1 was 1.26 fold enrichment (6-mer frequency, TF over GST control); in the assay with SPIB, 1.3 fold enrichment (6-mer frequency, TF over GST control); in the assay with ELK3 it was 1.26 fold enrichment (6-mer frequency, TF over GST control).
With TACATA, the binding signal was 1.18 fold enrichment (6-mer frequency, TF over GST control) with FLI1; 1.19 fold enrichment (6-mer frequency, TF over GST control) with ELK1; 1.22 fold enrichment (6-mer frequency, TF over GST control) with GABPA; 1.24 fold enrichment (6-mer frequency, TF over GST control) with ERG; 1.18 fold enrichment (6-mer frequency, TF over GST control) in the assay with ELF1; 1.17 fold enrichment (6-mer frequency, TF over GST control) in the assay with EHF. The binding signal is 1.15 fold enrichment (6-mer frequency, TF over GST control) in the assay with SPI1; 1.22 fold enrichment (6-mer frequency, TF over GST control) in the assay with SPIB; 1.19 fold enrichment (6-mer frequency, TF over GST control) with ELK3.
For CTCCTC, the binding signal in the assay with FLI1 is 1.36 fold enrichment (6-mer frequency, TF over GST control); in the assay with ELK1, 1.38 fold enrichment (6-mer frequency, TF over GST control); in the assay with GABPA, 1.39 fold enrichment (6-mer frequency, TF over GST control); with ERG it was 1.26 fold enrichment (6-mer frequency, TF over GST control); with ELF1 it was 1.32 fold enrichment (6-mer frequency, TF over GST control); in the assay with EHF it was 1.54 fold enrichment (6-mer frequency, TF over GST control). Moreover, the binding signal is 1.39 fold enrichment (6-mer frequency, TF over GST control) in the assay with SPI1; 1.4 fold enrichment (6-mer frequency, TF over GST control) in the assay with SPIB; 1.31 fold enrichment (6-mer frequency, TF over GST control) with ELK3.
For CTTTTT, the binding signal in the assay with FLI1 is 1.22 fold enrichment (6-mer frequency, TF over GST control); in the assay with ELK1, 1.16 fold enrichment (6-mer frequency, TF over GST control); in the assay with GABPA it was 1.32 fold enrichment (6-mer frequency, TF over GST control); with ERG, 1.25 fold enrichment (6-mer frequency, TF over GST control); with ELF1, 1.31 fold enrichment (6-mer frequency, TF over GST control); with EHF, 1.17 fold enrichment (6-mer frequency, TF over GST control). For the same sequence, the binding signal with SPI1 was 1.88 fold enrichment (6-mer frequency, TF over GST control); with SPIB, 1.41 fold enrichment (6-mer frequency, TF over GST control); in the assay with ELK3, 1.37 fold enrichment (6-mer frequency, TF over GST control).
As to ACCCTT, the binding signal with FLI1 was 1.3 fold enrichment (6-mer frequency, TF over GST control); with ELK1, 1.23 fold enrichment (6-mer frequency, TF over GST control); with GABPA, 1.23 fold enrichment (6-mer frequency, TF over GST control); with ERG, 1.19 fold enrichment (6-mer frequency, TF over GST control); in the assay with ELF1, 1.16 fold enrichment (6-mer frequency, TF over GST control); with EHF it was 1.18 fold enrichment (6-mer frequency, TF over GST control). Further, the binding signal with SPI1 was 1.21 fold enrichment (6-mer frequency, TF over GST control); in the assay with SPIB, 1.19 fold enrichment (6-mer frequency, TF over GST control); with ELK3, 1.2 fold enrichment (6-mer frequency, TF over GST control).
As for CTTATT, the binding signal with FLI1 was 1.61 fold enrichment (6-mer frequency, TF over GST control); with ELK1, 1.39 fold enrichment (6-mer frequency, TF over GST control); with GABPA, 1.41 fold enrichment (6-mer frequency, TF over GST control); with ERG, 1.53 fold enrichment (6-mer frequency, TF over GST control); with ELF1 it was 1.5 fold enrichment (6-mer frequency, TF over GST control); with EHF it was 1.48 fold enrichment (6-mer frequency, TF over GST control). Moreover, the binding signal in the assay with SPI1 is 1.61 fold enrichment (6-mer frequency, TF over GST control); with SPIB it was 1.44 fold enrichment (6-mer frequency, TF over GST control); with ELK3 it was 1.59 fold enrichment (6-mer frequency, TF over GST control).
